# Measurements published in PubChem BioAssay (NCATS).
# Results filed as inconclusive are left out. Entries that show only a call come without a potency. Active and inactive are the calls of the source. Unless noted, calls come from the whole dose curve; as a rule, active = well fitted curve in the direction sought with a large enough effect; inconclusive = small, poorly fitted or top-dose-only effect, or another doubt; inactive = no such curve, though single readings can be large; an effect the other way counts as inactive or inconclusive.
# What was measured:
# [1] = target: Tyrosine-protein kinase Yes (Homo sapiens) (UniProt P07947); test: qHTS for small molecule inhibitors of Yes1 kinase: Primary Screen (AID 686947); note: nearly all actives have a fitted effect of over 60% in size
# Method in brief: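 In this qHTS format, inhibition is expressed relative to DMSO controls with enzyme (maximum) and without enzyme (minimum). The 60 min room-temperature reaction uses 0.1 mM ATP, with ADP detected by luminescence.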
# [2] = qHTS for small molecule inhibitors of Yes1 kinase: Counter Assay (AID 686950);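 note: no kinase present so only ADP-Glo detection of a fixed ADP amount is tested; luminescence from ADP-Glo reporting ADP in a fixed ATP and ADP mixture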
# Method in brief: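 ADP-Glo luminescence read after a 60 min room-temperature incubation of compound with an ATP/ADP mix (0.08 mM/0.02 mM) and no kinase, following a 20 min compound preincubation. Signal scaled between ATP+ADP (max) and 0.1 mM ATP-only (min) wells; Tris pH 7.5, Mg2+, DTT.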
# [3] = qHTS Assay for Identifying Gametocytocidal Compounds (AID 743244); note: potency is the fitted concentration of half-maximal effect;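 for max response: actives lower the fluorescent signal which means gametocytes are killed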; settings: P. falciparum 3D7 stage III-V gametocytes, alamarBlue, 72 h; max response: stronger effect = lower value
# Method in brief: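 Late gametocytes (III–V), P. falciparum 3D7; 72 h drug, then 24 h alamarBlue; resazurin reduction read by fluorescence.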
# [4] = target: Arylsulfatase A (Homo sapiens) (UniProt P15289); test: qHTS screen for enhancers of Arylsulfatase A (ASA1): LOPAC Validation Assay (AID 720538); settings: ASA enzyme activity, LOPAC qHTS enhancer assay; at 57.5 µM (top of the series)
# Method in brief: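 Cell-based enhancement test: residual ASA activity in SV40-transformed I179S patient fibroblasts is measured by pNCS turnover (0.5mM final, 14h, room temperature) following 48h compound incubation; higher fluorescence indicates activation.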
# [5] = qHTS for compounds that reverse cellular toxicity of Amyloid beta (A-beta) peptide in yeast: LOPAC Validation Assay (AID 720559)
# Method in brief: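 Here, A-beta-toxic yeast grow with test compounds at 30 C for 48 hr before optical density at 600 nm is recorded; data are normalized against DMSO and the FeCl3-clioquinol control.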
# [6] = qHTS for Activators of Parkin Expression: LOPAC Validation Assay (NLuc Reporter) (AID 720572)
# Method in brief: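 Compound effects on Parkin promoter activity were measured as NanoLuc luminescence after 24 h at 37 C. The neuronal reporter line also carried FLuc, which was read first. LOPAC compounds were tested at 7 concentrations, with normalization to DMSO (0%) and positive control (100%).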
# [7] = qHTS for Activators of Parkin Expression: LOPAC Validation Assay (FLuc Reporter) (AID 720573)
# Method in brief: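 Readout is FLuc luminescence from neuronal reporter cells (Parkin promoter, FLuc plus NLuc) after 24 h compound exposure in dose response. Values normalized to neutral DMSO and positive-control compounds.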
# [8] = target: T1, Hexokinase-4 (Homo sapiens) + Glucokinase regulatory protein (Homo sapiens) (UniProt P35557+Q14397); test: qHTS assay for inhibitors of recombinant human GCK-GKRP interaction: Diaphorase-coupled assay (AID 743205)
# Method in brief: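 Signal derives from resorufin generated by diaphorase, linked to GCK turnover of glucose (5 mM) and ATP (0.4 mM). Enzyme complex was added after a 20-minute compound preincubation and monitored for 30 minutes.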
# [9] = target: T1, Hexokinase-4 (Homo sapiens) + Glucokinase regulatory protein (Homo sapiens); test: qHTS assay for inhibitors of recombinant human GCK-GKRP interaction: ADP-Glo assay (AID 743206)
# Method in brief: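 Pin-transferred compounds meet a 15 nM GST-GCK/15 nM FLAG-GKRP/2 uM S6P mix (dispense concentrations). ATP is then added to 0.4 mM final with 5 mM glucose, and the reaction runs 60 min at room temperature. ADP is quantified luminescently.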
# [10] = target: T1, Hexokinase-4 (Homo sapiens) + Glucokinase regulatory protein (Homo sapiens); test: qHTS assay for inhibitors of recombinant human GCK-GKRP interaction: HTRF assay (AID 743207)
# Method in brief: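 Titration screening format: recombinant GST-GCK and FLAG-GKRP at 5 nM, S6P at 2 uM, labelled anti-tag antibodies, 60 min at RT, dual-wavelength HTRF readout.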
# [11] = qHTS profiling for inhibitors of Plasmodium falciparum (3D7) proliferation (AID 743322; call rule not given here;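 note: infected erythrocytes exposed to compound for 72 h before lysis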); settings: P. falciparum 3D7 proliferation; at 28.7 µM (top of the series) unless noted
# Method in brief: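 Parasite DNA was quantified by SYBR Green I fluorescence (ex 485, em 535 nm) after overnight lysis in saponin/Triton buffer at room temperature. Cultures at 0.3% parasitemia and 2.5% hematocrit were first exposed to compound for 72 h at 37 C; signals were normalised to artemisinin (0.29 uM) and vehicle wells.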
# Chain of Tyrosine-protein kinase Yes (Homo sapiens) (P07947 whole entry, looked up): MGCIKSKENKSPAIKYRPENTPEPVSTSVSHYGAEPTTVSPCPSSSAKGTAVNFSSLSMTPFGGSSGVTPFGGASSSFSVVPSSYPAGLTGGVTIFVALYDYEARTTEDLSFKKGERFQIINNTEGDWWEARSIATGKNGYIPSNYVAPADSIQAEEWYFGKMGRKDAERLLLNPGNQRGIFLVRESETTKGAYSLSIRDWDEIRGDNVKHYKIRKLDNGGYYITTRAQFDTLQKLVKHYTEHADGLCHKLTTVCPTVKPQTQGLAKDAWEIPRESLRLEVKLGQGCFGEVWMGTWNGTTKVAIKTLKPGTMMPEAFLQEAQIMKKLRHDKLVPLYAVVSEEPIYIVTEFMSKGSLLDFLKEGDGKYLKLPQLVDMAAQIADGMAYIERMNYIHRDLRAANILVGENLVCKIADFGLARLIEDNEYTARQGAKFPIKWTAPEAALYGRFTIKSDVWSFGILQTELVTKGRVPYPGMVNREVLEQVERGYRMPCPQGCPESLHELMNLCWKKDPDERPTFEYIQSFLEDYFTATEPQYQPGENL
# T1 sequence (P35557 whole entry, looked up): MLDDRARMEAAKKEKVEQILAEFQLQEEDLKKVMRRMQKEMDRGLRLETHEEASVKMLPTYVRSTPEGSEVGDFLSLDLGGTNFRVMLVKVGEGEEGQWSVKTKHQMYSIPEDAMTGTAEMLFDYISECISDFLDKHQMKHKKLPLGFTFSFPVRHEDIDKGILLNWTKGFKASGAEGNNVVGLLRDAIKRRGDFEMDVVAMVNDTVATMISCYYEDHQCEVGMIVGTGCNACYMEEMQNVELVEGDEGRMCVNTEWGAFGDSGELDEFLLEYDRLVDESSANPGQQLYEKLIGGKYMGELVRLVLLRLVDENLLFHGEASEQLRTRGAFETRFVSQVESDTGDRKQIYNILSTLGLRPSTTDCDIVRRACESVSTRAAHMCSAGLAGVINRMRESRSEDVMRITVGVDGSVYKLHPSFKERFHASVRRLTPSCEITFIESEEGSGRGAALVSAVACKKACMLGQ
# T1 sequence (Q14397 whole entry, looked up): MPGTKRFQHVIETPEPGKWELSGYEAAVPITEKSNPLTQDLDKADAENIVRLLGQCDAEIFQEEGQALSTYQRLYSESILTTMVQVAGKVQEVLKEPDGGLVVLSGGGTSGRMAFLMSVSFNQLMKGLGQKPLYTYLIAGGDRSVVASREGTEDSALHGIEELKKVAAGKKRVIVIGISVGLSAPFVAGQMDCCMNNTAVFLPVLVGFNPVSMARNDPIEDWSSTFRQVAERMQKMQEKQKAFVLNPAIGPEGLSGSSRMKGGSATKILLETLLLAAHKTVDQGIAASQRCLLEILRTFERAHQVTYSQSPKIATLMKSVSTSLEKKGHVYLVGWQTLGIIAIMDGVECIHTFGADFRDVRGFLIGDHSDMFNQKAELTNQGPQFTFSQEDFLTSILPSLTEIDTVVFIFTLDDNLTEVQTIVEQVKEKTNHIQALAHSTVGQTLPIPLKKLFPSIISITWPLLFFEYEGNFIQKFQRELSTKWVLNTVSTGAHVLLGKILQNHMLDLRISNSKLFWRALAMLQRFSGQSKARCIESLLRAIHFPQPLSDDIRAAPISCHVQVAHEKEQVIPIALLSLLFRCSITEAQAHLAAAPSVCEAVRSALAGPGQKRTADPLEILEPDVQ
# Chain of Arylsulfatase A (Homo sapiens) (P15289 whole entry, looked up): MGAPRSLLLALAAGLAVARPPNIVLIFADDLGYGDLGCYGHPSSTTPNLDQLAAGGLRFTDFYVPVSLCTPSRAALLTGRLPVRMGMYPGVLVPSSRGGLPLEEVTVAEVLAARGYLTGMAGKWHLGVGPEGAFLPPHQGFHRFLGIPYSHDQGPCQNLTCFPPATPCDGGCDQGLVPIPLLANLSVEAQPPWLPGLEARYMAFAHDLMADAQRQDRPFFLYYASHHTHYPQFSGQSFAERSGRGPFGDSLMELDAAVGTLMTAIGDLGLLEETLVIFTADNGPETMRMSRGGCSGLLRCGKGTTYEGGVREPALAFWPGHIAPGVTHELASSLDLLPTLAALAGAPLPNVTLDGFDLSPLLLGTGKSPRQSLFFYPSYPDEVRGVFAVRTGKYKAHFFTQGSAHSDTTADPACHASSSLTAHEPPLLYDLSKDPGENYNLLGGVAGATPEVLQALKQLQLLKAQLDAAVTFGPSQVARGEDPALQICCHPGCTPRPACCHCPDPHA
smiles,measurement,setting,value
COc1ccc2c(c1)CC[C@H]1[C@@H]2CC[C@]2(C)[C@@H](NCCCCCCN3C(=O)C=CC3=O)CC[C@H]12,Potency,[1],inactive
same,outcome,[2],inactive
COC(=O)Nc1ccc(-c2nc(N3CCOCC3)c3cnn(C4CCN(C(=O)OC)CC4)c3n2)cc1,Potency,[1],inactive
same,outcome,[2],inactive
same,max response,[3],6.16% (inactive)
COc1nc(C)cnc1NS(=O)(=O)c1cccnc1-c1ccc(-c2nnco2)cc1,Potency,[1],inactive
same,outcome,[2],inactive
same,max response,[3],18.4% (inactive)
OCCn1cc(-c2ccc3c(c2)CCC3=NO)c(-c2ccncc2)n1,Potency,[1],inactive
same,outcome,[2],inactive
same,max response,[3],8.08% (inactive)
CCCCCCCCCCCCCC(=O)N[C@H](CO)[C@H](O)c1ccc([N+](=O)[O-])cc1,Potency,[1],inactive
same,outcome,[2],inactive
same,max response,[3],-2.76% (inactive)
CCC(=O)N1CCN(c2ccc(-n3c(=O)ccc4cnc5ccc(-c6cnc7ccccc7c6)cc5c43)cc2C(F)(F)F)CC1,Potency,[1],inactive
same,outcome,[2],inactive
same,Potency,[3],5.26 µM (active)
CC(C)C[C@@H](C(=O)N[C@H](C(=O)OC1CCCC1)c1ccccc1)[C@H](O)C(=O)NO,Potency,[1],inactive
same,outcome,[2],inactive
CC[C@H](C)C(=O)O[C@H]1C[C@H](O)C=C2C=C[C@H](C)[C@H](CC[C@@H](O)C[C@@H](O)CC(=O)O)[C@H]21,max response,[3],-1.33% (inactive)
CC(C)CN(C[C@@H](O)[C@H](Cc1ccccc1)NC(=O)O[C@H]1CO[C@H]2OCC[C@H]21)S(=O)(=O)c1ccc(N)cc1,max response,[3],-5.35% (inactive)
CCCCN(CCCC)CC(O)c1cc(Cl)cc2c1-c1ccc(Cl)cc1C2=Cc1ccc(Cl)cc1 (configuration not stated),Potency,[3],0.059 µM (active)
COc1ccc(-c2nc3ccc(C4=NNC(=O)CC4C)cc3[nH]2)cc1 (configuration not stated),max response,[3],13.2% (inactive)
Clc1ccc(COC(Cn2ccnc2)c2ccc(Cl)cc2Cl)c(Cl)c1 (configuration not stated),Potency,[3],4.48 µM (active)
NCC1CCC(C(=O)O)CC1 (configuration not stated),max response,[3],-0.776% (inactive)
NS(=O)(=O)c1cc(Cl)c(Cl)c(S(N)(=O)=O)c1,max response,[3],-4.73% (inactive)
C[C@H]1O[C@@H](n2cc(F)c(=O)[nH]c2=O)[C@H](O)[C@H]1O,outcome,[4],inactive; inhibitor; fitted 8.4921 uM
same,outcome,[5],inactive
same,outcome,[6],inactive
same,outcome,[7],inactive
same,outcome,[8],inactive
same,outcome,[9],inactive
same,outcome,[10],inactive
same,max response,[3],6.51% (inactive)
CCCCOCCOc1nc(-c2ccc(C(=O)O)c(F)c2)sc1C,outcome,[2],inactive
same,max response,[3],43.8% (inactive)
CO[C@H]1O[C@@H]2O[C@@]3(C)CC[C@@H]4[C@@H](C)CC[C@@H]([C@H]1C)[C@@]24OO3,Potency,[3],0.0118 µM (active)
CC(O)=C(C#N)C(=O)Nc1ccc(C(F)(F)F)cc1,Potency,[1],inactive
same,outcome,[2],inactive
same,max response,[3],27.1% (inactive)
same,remaining parasite growth % (stronger effect = lower value),[11],89.8%
O=C(Nc1ccc(OC(F)(F)F)cc1)c1sccc1NCc1ccnc2ccccc12,outcome,[2],inactive
same,max response,[3],8.87% (inactive)
same,remaining parasite growth % (stronger effect = lower value),[11],71.5%
CC(=O)NCCC(=O)N[C@@H](CCC(N)=O)C(=O)N[C@@H](CO)C(=O)N[C@@H](CCC(N)=O)C(=O)N[C@@H](CCC(N)=O)C(=O)N[C@H](C(=O)N[C@@H](Cc1ccccc1)C(=O)N[C@]1(C)CCCCCCC=CCCC[C@@](C)(C(=O)N[C@@H](CCC(N)=O)C(=O)N[C@@H](CC(N)=O)C(N)=O)NC(=O)[C@H](CC(C)C)NC(=O)[C@H](CC(C)C)NC(=O)[C@@H](CCCNC(=N)N)NC(=O)[C@H](Cc2c[nH]c3ccccc23)NC(=O)[C@H](CC(C)C)NC(=O)[C@H](CC(N)=O)NC1=O)[C@H](C)O,outcome,[2],inactive
same,remaining parasite growth % (stronger effect = lower value),[11],38.2%
CC(=O)Nc1cccc(-n2c(=O)n(C3CC3)c(=O)c3c(Nc4ccc(I)cc4F)n(C)c(=O)c(C)c32)c1,Potency,[1],inactive
same,outcome,[2],inactive
same,remaining parasite growth % (stronger effect = lower value),[11],-2.85%
Cc1cc2c(cc1C1(c3ccc(C(=O)O)cn3)CC1)C(C)(C)CCC2(C)C,outcome,[2],inactive
same,max response,[3],8.43% (inactive)
COc1ccnc(CS(=O)c2nc3ccc(OC(F)F)cc3[nH]2)c1OC (configuration not stated),max response,[3],7.9% (inactive)
CNC(=O)c1cc(COc2nnc(Nc3ccc(Cl)cc3)c3ccoc23)ccn1,Potency,[1],inactive
same,outcome,[2],inactive
same,max response,[3],13% (inactive)
same,remaining parasite growth % (stronger effect = lower value),[11],54.7%
CN(C)CCN(C)C(=O)c1ccc(NC(=O)Nc2ccc(-c3nc(N4CCOCC4)c4ccn(CC(F)(F)F)c4n3)cc2)cc1,outcome,[2],inactive
same,Potency,[3],23.5 µM (active)
O=C(Nc1cccc2c(=O)cc(-c3nn[nH]n3)oc12)c1ccc(OCCCCc2ccccc2)cc1,max response,[3],38.4% (inactive)
CCNC(=O)c1noc(-c2cc(C(C)C)c(O)cc2O)c1-c1ccc(CN2CCOCC2)cc1,outcome,[2],inactive
same,Potency,[3],0.0469 µM (active)
same,remaining parasite growth % (stronger effect = lower value),[11],0.155%
